# Assay outcomes from PubChem BioAssay.
# Shown are actives, neighbours in structure and some others; about 7.7% of the full set was active somewhere.
# TbPYK inhibitor: qHTS of Trypanosoma Brucei Inhibitors; 410,000 compounds, 0.12% hits; Potency, µM (doses to about 76.8 µM), without a hit: at the highest dose activity, negative = inhibition, usual class: inhibitors; AID 624173, 2012; TbPYK enzyme, Kinase-Glo Plus ATP luminescence, 45 min; pyruvate kinase (Trypanosoma brucei), Q57TT1; also: potency is read from the fitted curve at half-maximal effect; nearly all actives have a fitted effect of over 50% in size
#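 Luminescence from Kinase-Glo Plus, added after a 45-minute room-temperature reaction, served as the end-point read-out. The enzyme and substrate were preincubated with compound before ADP (130 uM final) initiated turnover. Concentration-effect curves came from normalized qHTS data.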
# HCMV antiviral: qHTS Assay for inhibitors of the human cytomegalovirus (HCMV). HFF cells, HCMV-luciferase reporter, 72 h; active compounds read low. activity change, negative = inhibition, % at 57.5 µM. 410,000 compounds, 4.5% hits; in the data active = activity change below about -60%; inconclusive = no clear call, values can overlap the other calls; inactive = above about -39%
#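 Cell-based, HFFs, 1000 cells/well, 16 h 37C; cpds in DMSO + HCMV-luc, MOI 1 PFU/cell; 72 h 37C; OneGlo luminescence after 5 min RT; norm. to buffer vs Salinomycin 10uM.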
# Sm TGR block: qHTS Assay for the Inhibitors of Schistosoma Mansoni Peroxiredoxins. purified TGR, DTNB reduction, TNB absorbance 405 nm. Potency, µM (doses to about 114 µM), inactives show at the highest dose activity change, negative = inhibition, hits mostly inhibitors. 360,000 compounds, 3% hits; also: potency is read from the fitted curve at half-maximal effect; nearly all actives have a fitted effect of over 60% in size
#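 TGR 20 nM + NADPH 100 uM (dispensed conc.), cpd preinc 15 min RT; start with NADPH (500 uM addition) then DTNB (15 mM addition). Kinetic TNB absorbance, 405 nm filter. Four-parameter Hill fit across titration.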
# FMDV antiviral: High Throughput Screening for Foot and Mouth Disease Virus Antivirals | FMDV antiviral cell-based qHTS | Potency, µM (titrated, usually from 57.9 µM), for inactives: top-dose activity change, negative = inhibition, most hits filed as inhibitors | 410,000 compounds, 1.2% hits | AID 1159524, 2015; calls by dose curve; tested in HEK293T cells; also: read-out not given here; potency is read from the fitted curve at half-maximal effect; nearly all actives have a fitted effect of over 45% in size
# FBPA Giardia inh: qHTS Assay for Inhibitors of Fructose-1,6-bisphosphate Aldolase from Giardia Lamblia; 290,000 compounds, 0.71% hits; AID 2451, 2010; A8B2U2; Potency, µM (titrated, usually from 59.6 µM), for inactives: at the top dose activity, negative = inhibition, hits mostly inhibitors; purified Giardia FBPA; also: potency is read from the fitted curve at half-maximal effect; nearly all actives have a fitted effect of over 55% in size
# Target sequence (A8B2U2 whole entry, looked up): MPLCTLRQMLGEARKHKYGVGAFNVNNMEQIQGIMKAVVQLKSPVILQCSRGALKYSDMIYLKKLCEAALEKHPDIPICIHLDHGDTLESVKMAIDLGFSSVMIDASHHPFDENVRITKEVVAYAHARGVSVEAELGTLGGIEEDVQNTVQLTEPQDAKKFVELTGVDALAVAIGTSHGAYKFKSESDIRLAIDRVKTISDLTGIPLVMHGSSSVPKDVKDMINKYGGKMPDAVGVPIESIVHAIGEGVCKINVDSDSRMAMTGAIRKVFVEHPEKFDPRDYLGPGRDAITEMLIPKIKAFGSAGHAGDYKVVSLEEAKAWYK
#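 Giardia FBPA (40 nM reagent) was preincubated 10 min at RT with compound (up to 57.5 uM final), then substrate plus GAPDH/TPI/NAD/arsenate coupling system with diaphorase/resazurin was added; resorufin fluorescence (525/598 nm) was read after 20 min.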
# RE007 growth inh: qHTS Assay for Inhibitors of the HIV-1 protein Vpr. Potency, µM (titrated, usually from 92.2 µM), without a hit: top-dose activity change, negative = less growth, actives largely listed as inhibitors. S. pombe RE007 Vpr strain, BacTiter-Glo ATP luminescence, 24 h. 360,000 compounds, 0.21% hits; active = well fitted falling curve with a large enough effect; inconclusive = small, poorly fitted or top-dose-only effect; inactive = no such curve, though single readings can be large or run the other way; also: potency is read from the fitted curve at half-maximal effect; nearly all actives have a fitted effect of over 50% in size
#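 Fission yeast RE007 carrying one integrated HIV-1 vpr copy, seeded at OD 0.01 in PMG+AL medium with 23 nL pinned compound. Grown 24 h at 30 degrees; viability read by BacTiter-Glo luminescence after 5 min.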
# * marks the source's active call; other numbers are inactive results; u = inconclusive; x = not tested or not shown; [ ] = remark or other dose. Unless noted, calls follow the shape of the dose curve; as a rule, active = well fitted curve in the direction sought with a large enough effect; inconclusive = small, poorly fitted or top-dose-only effect, or another doubt; inactive = no such curve, though single readings can be large; an effect the other way counts as inactive or inconclusive. % is scaled to controls: 0 for no effect and ±100 for the full control effect.
SMILES,TbPYK inhibitor,HCMV antiviral,Sm TGR block,FMDV antiviral,FBPA Giardia inh,RE007 growth inh
CCCCCOc1ccc(Cn2c(=O)oc3ccccc32)cc1,-14%,-12,9%,-25%,x,x
C[C@H](CCCC/C=C/C(=O)O)O[C@@H]1O[C@@H](C)[C@H](O)C[C@H]1O,3%,3,56µM*,-5%,x,-6%
O=[N+]([O-])c1cc(S(=O)(=O)C(F)(F)F)ccc1Sc1nc2ccccc2s1,-13%,99,14µM*,u,-13%,17%
CN(C)CCn1c2c(c(SCC(=O)Nc3ccc(F)cc3F)nc1=O)CCC2,1%,3,12%,-23%,x,x
Cc1ccc(S(=O)(=O)N(CCCN2CCCC2=O)Cc2cc3c(C)ccc(C)c3[nH]c2=O)cc1,4%,-64*,-1%,-22%,x,-8%
Cc1c(Cl)cnn1CC(=O)NC1C(=O)N2C(C(=O)O)=C(CSc3nnnn3C)CSC12 (stereo not given),-14%,-26,16µM*,-5%,u,3%
O=C(Nc1nc2ccccc2s1)c1cc(-c2ccco2)nc2ccccc12,-6%,u,-33%,u,2%,-8%
O=C(N/N=C/c1sc(=O)n(Cc2ccc(Br)cc2)c1Cl)c1ccco1,-6%,-92*,45µM*,-21%,x,-11%
O=C1C=CC(O)(c2cc(=O)c3c(O)cc(O)cc3o2)C=C1,-18%,-96*,35µM*,18µM*,4%,2%
Cc1cccc(-n2c(=O)c3c(c4cc(C)ccc4n3C)n(Cc3ccccc3F)c2=O)c1,-4%,34,1%,-2%,x,x
C[C@H](CO)N1C[C@H](C)[C@@H](CN(C)S(=O)(=O)c2cccs2)Oc2ccc(NC(=O)Nc3ccccc3)cc2C1=O,-2%,-65*,x,-20%,x,-1%
CCOc1ccc(C2c3c(-c4ccc(C)cc4)n[nH]c3C(=O)N2c2ccc(Cl)cc2)cc1 (stereo not given),4%,-106*,3%,-21%,x,x
CCOc1ccccc1C(=O)Nc1ccc(S(=O)(=O)Nc2nccc(C)n2)cc1,2%,40,32µM*,56%,u,-1%
O=C(Nc1ccccc1N1CCCC1)C1CCN(S(=O)(=O)c2ccccc2C(F)(F)F)CC1,-9%,-15,-12%,-18%,x,7%
O=C(O)CCC(=O)C(=O)O (tested in a mixture with another compound),x,x,x,2%,-3%,x
CN1CCN(CC(=O)Nc2nc3ccccc3s2)CC1,10%,-2,13%,32%,u,-6%
NC(=S)Nc1cccc2cccnc12,2%,-79*,2%,-10%,-3%,0%
Cc1ccc(NC(=O)c2c(C)oc3ccc(O)c(CN4CCCCCC4)c23)cc1,0%,-85*,-17%,u,x,x
Nc1nc(CCl)nc(Nc2ccc3ccccc3c2)n1,10%,-93*,16µM*,-26%,-24%,13%
CC1CCN(c2c(NCc3ccc(C(=O)N(C)C4CCCCC4)cc3)c(=O)c2=O)CC1,-3%,-11,7%,8%,6%,7%
COc1ccc(S(=O)(=O)Nc2ccc3c(c2)C(=O)N([C@@H](C)CO)C[C@H](C)[C@H](CN(C)S(=O)(=O)c2ccc(F)cc2)O3)cc1,3%,-10,x,-16%,x,2%
Cc1ccn2c(Nc3ccc4c(c3)OCCO4)c(-c3ccc(C)o3)nc2c1,-12%,26,0%,15%,x,x
O=C(O)C1C2C=CC(O2)C1C(=O)Nc1ccc(S(=O)(=O)N2CCc3ccccc32)cc1 (stereo not given),-14%,-27,14µM*,10%,29%,-11%
O=C(CCNS(=O)(=O)c1ccc(Cl)cc1)N1CCCC1,2%,-71*,1%,-6%,x,5%
O=C(Nc1ccccc1)c1cccc(S(=O)(=O)NCc2ccco2)c1,-5%,-7,2%,12%,1%,-1%
SMILES,TbPYK inhibitor,HCMV antiviral,Sm TGR block,FMDV antiviral,FBPA Giardia inh,RE007 growth inh
COc1cccc(CN2CCc3ccc(NC(=O)CCc4ccc(C)cc4)cc3C2)c1O,-5%,-61*,-25%,u,x,-18%
Cc1ccc(-n2c(-c3ccccc3)c[n+]3c2CCc2ccccc2-3)c(C)c1,3%,-97*,3%,2.8µM*,11%,-16%
O=C(O)COc1ccccc1C1C2C(=O)N(c3ccccc3)C(=O)C2ON1c1ccccc1 (stereo not given),-8%,39,22µM*,20%,-4%,-5%
Cc1cc(C)cc(-n2cnc3cc(C(=O)NCCc4ccccc4)ccc32)c1,-3%,-99*,1%,24%,x,x
Cc1nc2sc(C(c3ccco3)N3CCN(c4cccc(Cl)c4)CC3)c(O)n2n1 (stereo not given),u,-17,0%,x,-9%,0%
COc1ccc(C(=O)NCC2Cc3cc(C)cc(-c4cc(C(C)=O)ccc4F)c3O2)c(OC)c1OC (stereo not given),x,x,x,-18%,x,x
Cc1cccc(CS(=O)(=O)c2nnc([C@H](Cc3ccccc3)NC(=O)OC(C)(C)C)o2)c1,-9%,x,1.8µM*,32µM*,-7%,-20%
CCN(CC)CCN1C(=O)c2cccc3cc(N)cc(c23)C1=O,3%,-99*,-11%,u,-1%,-12%
COCc1c(C(=O)N2CCC(N3CCCCC3)CC2)cnn1-c1ncc(C)c(-c2cccs2)n1,x,x,x,-14%,x,x
O=C(NCC1Cc2cc(-c3cnc4ccccc4c3)cc(F)c2O1)c1cnsn1 (stereo not given),x,x,x,0%,x,x
c1csc(-c2csc3ncnc(NCCCN4CCOCC4)c23)c1,1%,-67*,u,u,1%,-4%
Cc1ccccc1OC1C=CC(c2ccccc2)OC1CO (stereo not given),x,x,x,x,2%[12.9 µM],x
O=C(/C=C/c1ccccc1)CCN1CCOCC1,4%,-17,x,u,x,-92%
O=C(NC[C@@H]1CCCCN1)c1cc(OCC(F)(F)F)ccc1OCC(F)(F)F,x,x,x,x,2%[21.7 µM],x
CC(=O)Nc1cccc(NC(=O)CSc2cn(CC(=O)N3CCCCCC3)c3ccccc23)c1,-9%,-24,0%,-22%,x,x
Cc1ccc(S(=O)(=O)N2CCCCC2)cc1NCC(=O)Nc1ccc(Br)cc1F,1%,-86*,x,u,x,9%
CCN(CC)C(=O)N1CCN(Cc2ccc3c(c2)OCO3)CC1,1%,-9,x,23%,1%,-3%
COc1cccc(-c2nccc(NCc3ccccc3)n2)c1,x,x,x,-19%,-4%,x
